Screening results from PubChem.
NPR1 activator: GC-A (human) enzyme activation. 370,000 tested, 0.14% active. HEK293 GC-A cells, cGMP TR-FRET, EC30 ANP; 0% at EC30 ANP, 100% saturating ANP. P16066. activation, % at 10 µM; in the data active means activation above about 40%
Target sequence (P16066 whole entry, looked up): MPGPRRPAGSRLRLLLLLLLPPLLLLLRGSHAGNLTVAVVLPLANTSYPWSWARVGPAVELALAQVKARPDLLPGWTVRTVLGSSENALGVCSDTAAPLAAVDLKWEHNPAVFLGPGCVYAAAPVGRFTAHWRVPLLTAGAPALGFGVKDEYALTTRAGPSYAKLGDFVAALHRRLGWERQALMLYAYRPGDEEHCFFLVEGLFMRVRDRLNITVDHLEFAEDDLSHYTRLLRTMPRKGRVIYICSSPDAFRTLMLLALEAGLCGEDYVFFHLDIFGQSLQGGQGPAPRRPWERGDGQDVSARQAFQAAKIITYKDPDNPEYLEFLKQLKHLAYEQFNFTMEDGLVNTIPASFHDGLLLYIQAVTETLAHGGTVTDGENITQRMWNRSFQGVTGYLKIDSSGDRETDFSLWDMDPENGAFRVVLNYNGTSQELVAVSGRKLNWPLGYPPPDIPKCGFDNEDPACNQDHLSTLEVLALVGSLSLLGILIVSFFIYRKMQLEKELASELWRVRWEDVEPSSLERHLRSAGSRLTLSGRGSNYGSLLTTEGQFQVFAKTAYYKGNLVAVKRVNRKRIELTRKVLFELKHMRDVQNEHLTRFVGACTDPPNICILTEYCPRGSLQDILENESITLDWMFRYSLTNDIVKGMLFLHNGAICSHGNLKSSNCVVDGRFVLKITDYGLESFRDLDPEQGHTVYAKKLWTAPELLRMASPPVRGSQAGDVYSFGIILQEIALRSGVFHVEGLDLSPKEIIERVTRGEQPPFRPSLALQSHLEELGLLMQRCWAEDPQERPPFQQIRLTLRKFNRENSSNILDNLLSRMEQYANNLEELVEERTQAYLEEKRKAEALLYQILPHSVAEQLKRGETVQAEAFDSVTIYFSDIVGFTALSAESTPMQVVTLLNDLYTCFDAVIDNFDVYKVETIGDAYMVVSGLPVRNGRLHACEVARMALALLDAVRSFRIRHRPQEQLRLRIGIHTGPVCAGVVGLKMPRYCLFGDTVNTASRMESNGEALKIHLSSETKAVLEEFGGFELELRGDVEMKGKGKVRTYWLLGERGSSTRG
NOD2-RIPK2 inh: blocks binding of human NOD2 to RIPK2; CHO BLA complementation NOD2-RIPK2, CCF4 ratio; inhibition, % at 4.98 µM; O43353; 360,000 tested, 0.38% active; in the data active means inhibition above about 21%;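 further: 0% = vehicle only and 100% = reference blocker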
TLR4-MyD88 BLA: inhibitors of human TLR4-MyD88 binding; O00206+Q99836; AID 861; inhibition, % at 8.4 µM; 200,000 tested, 0.18% active; HeLa CL3-4 TLR4/MyD88 BLA complementation, FRET ratio; in the data active means inhibition above about 25%;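 further: 0% = vehicle and 100% = reference inhibitor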
GC-B act: GC-B (human) receptor activation | 370,000 tested, 0.11% active | activation, % at 10 µM | P20594 | HEK293-GC-B cells, CNP EC30, cGMP TR-FRET; 0% at EC30 CNP, 100% saturating CNP;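 active means activation at 10 µM reaching about 35% in either raw or pattern-adjusted values, limit read from the data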
Neddylation inh: inhibitors of human cullin neddylation; P61081+Q13564; TR-FRET cullin neddylation, biochemical; inhibition, % at 25 µM; 360,000 tested, 0.58% active; AID 651699; in the data active means inhibition above about 36%
TLR9-MyD88 inh: TLR9-MyD88 interaction inhibition; Q9NR96+Q99836; CHO BLA complementation TLR9-MyD88, CCF4 FRET ratio; inhibition, % at 4.98 µM; 340,000 tested, 0.21% active; AID 504734;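 active means inhibition above the mean over all tested compounds plus 3 SD, cut at about 21% in these data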;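 further: 0% = DMSO only wells and 100% = clavulanate BLA inhibitor control wells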
NOD2-RIPK2 conf: confirmation of human NOD2-RIPK2 interaction inhibitors | AID 624370 | CHO cells, NOD2-RIPK2 BLA complementation, CCF4 FRET | inhibition, % at 4.98 µM | 1,200 tested, 70% active | shares compounds with NOD2-RIPK2 inh;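 active means mean inhibition across replicates above a set limit taken from the earlier primary screen, cut at about 21% in these data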;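 further: 0% = DMSO-only wells and the high end = clavulanate BLA-blocked wells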
BLA counter: counter-screen for NOD2-RIPK2 interaction inhibitors: BLA reporter. AID 624371. inhibition, % at 4.98 µM. CHO BLA reporter, CCF4 FRET ratio, counterscreen. 1,200 tested, 57% active. shares compounds with NOD2-RIPK2 inh;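 active means mean inhibition above the low-control mean inhibition plus three low-control SD, cut at about 11% in these data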;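 further: 0% = DMSO only wells and 100% = clavulanate high control wells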
The depositor's hits bear a star. This is a sample that favours compounds with a hit; in the whole collection about 1.2% have one here.

S=C(c1ccccc1)N1CCN(c2ccccc2)CC1 was read as NPR1 activator -1, NOD2-RIPK2 inh -4, GC-B act 6, Neddylation inh 0 and TLR9-MyD88 inh -4.
`C(=Cc1c[nH]c2ccccc12)c1ccc2ccccc2n1` gave NPR1 activator -4, NOD2-RIPK2 inh 29*, GC-B act -6, TLR9-MyD88 inh 11, NOD2-RIPK2 conf 33* and BLA counter 47*.
For N#Cc1c(C(F)(F)F)cc(-c2ccco2)nc1SCc1ccncc1 the results were NPR1 activator 8, NOD2-RIPK2 inh 29*, TLR4-MyD88 BLA 13, GC-B act 0, Neddylation inh 22, TLR9-MyD88 inh 18, NOD2-RIPK2 conf -3 and BLA counter -2.
Screening O=C(NCc1ccccc1)C1Cc2c(-c3ccc(Cl)cc3)ccnc2O1 (configuration not stated) returned NPR1 activator -3, NOD2-RIPK2 inh 21*, GC-B act 2, Neddylation inh 0, NOD2-RIPK2 conf 18 and BLA counter 1.
Screening CC(C)N1Cc2nnn(Cc3ccccc3)c2-c2cc(F)ccc2S1(=O)=O returned NPR1 activator -2 and GC-B act -1.
Screening CCOC(=O)c1sc2nc(-c3ccccc3)ccc2c1N returned NPR1 activator 12, NOD2-RIPK2 inh 23*, TLR4-MyD88 BLA 15, GC-B act -4, TLR9-MyD88 inh 12, NOD2-RIPK2 conf 48* and BLA counter 59*.
CCOC(=O)CC1=C(C(=O)OCC)C(c2cccnc2)C(C#N)=C(N)O1 (configuration not stated) was read as NPR1 activator 2, NOD2-RIPK2 inh -5, TLR4-MyD88 BLA -1, GC-B act -7, Neddylation inh 7 and TLR9-MyD88 inh 2.
COC(=O)[C@]12C[C@H](CC(=O)N3CCN(C(=O)C4CC4)CC3)C(=O)N(Cc3ccc(Cl)cc3Cl)C1=C[C@H](C(C)(C)C)O[C@@H]2C was read as NPR1 activator -9 and GC-B act -3.
`CCN(CC)CCC(=O)N1C/C(=C/c2ccccc2)C(=O)/C(=C\c2ccccc2)C1` gave NPR1 activator 4, NOD2-RIPK2 inh 24*, GC-B act -2, Neddylation inh 1, TLR9-MyD88 inh 11, NOD2-RIPK2 conf 47* and BLA counter -1.
Screening CC1CCN(Cc2cc(=O)oc3cc(O)c(Cl)cc23)CC1 returned NPR1 activator 5, NOD2-RIPK2 inh 31*, GC-B act -5, TLR9-MyD88 inh 7, NOD2-RIPK2 conf 32* and BLA counter 49*.
`CN1CCN(S(=O)(=O)c2cc([N+](=O)[O-])ccc2N/N=C/c2ccc(Cl)cc2)CC1` gave NPR1 activator -1, NOD2-RIPK2 inh 5, TLR4-MyD88 BLA -9, GC-B act 7, Neddylation inh 13 and TLR9-MyD88 inh -1.
Screening O=[N+]([O-])c1nn(-c2cccc(Cl)c2)n(O)c1=NCc1cccnc1 returned NPR1 activator 3, NOD2-RIPK2 inh 0, TLR4-MyD88 BLA 1, GC-B act 3, Neddylation inh -37 and TLR9-MyD88 inh 4.
Screening Cc1ccc(-c2cc(C(=O)NN=Cc3ccc(N(C)C)cc3)[nH]n2)cc1C returned NPR1 activator 1 and GC-B act 1.
COc1ccc(-c2cc(C(=O)NC3CCCCC3)no2)cc1OC was read as NPR1 activator 2, NOD2-RIPK2 inh 58*, GC-B act 2, Neddylation inh 3, TLR9-MyD88 inh -20, NOD2-RIPK2 conf 6 and BLA counter 2.
Screening COc1ccc(S[C@]2(C(=O)N3CCCC3)CC(=O)N(C(=O)CCc3ccccc3)[C@@H]2c2ccc(OC)cc2)cc1 returned NPR1 activator 0 and GC-B act -7.
`COc1cc(OC)c(OC)cc1/C=C/C(=O)c1ccc(NS(=O)(=O)c2ccc(C)cc2)cc1` gave NPR1 activator 1, NOD2-RIPK2 inh 34*, TLR4-MyD88 BLA 17, GC-B act -5, Neddylation inh 5, TLR9-MyD88 inh 20, NOD2-RIPK2 conf 34* and BLA counter 40*.
For CCOC(=O)C1CCN(Cc2ccc(OC)c(C)c2OC)CC1 the results were NPR1 activator -4, NOD2-RIPK2 inh -3, TLR4-MyD88 BLA -6, GC-B act -7, Neddylation inh 1 and TLR9-MyD88 inh 2.
`CC(=O)Oc1ccc(/C=c2\sc3ncnn3c2=O)cc1` gave NPR1 activator 0, NOD2-RIPK2 inh -2, TLR4-MyD88 BLA 2, GC-B act -4, Neddylation inh 1 and TLR9-MyD88 inh -5.
For COC(=O)[C@]12C=CCN1[C@@H](c1ccc(C(F)(F)F)cc1)c1c(c3ccccc3n1S(=O)(=O)c1ccc(C)cc1)C2 the results were NPR1 activator -3 and GC-B act 1.
For Cn1c(=O)c(NCCO)c2c3c(cccc31)C(=O)c1ccccc1-2 the results were NPR1 activator 4, NOD2-RIPK2 inh 6, TLR4-MyD88 BLA 2, GC-B act 3, Neddylation inh -105 and TLR9-MyD88 inh 3.
Cc1ccc(-c2nnn3c2nc(Cl)c2ccccc23)cc1 was read as NPR1 activator 18, NOD2-RIPK2 inh 1, TLR4-MyD88 BLA 24, GC-B act -4, Neddylation inh -124 and TLR9-MyD88 inh -6.
Screening CC(C)(C)NC(=O)C(c1ccncc1)n1c(=O)c(-c2cc3ccccc3[nH]2)nc2ccccc21 (configuration not stated) returned NPR1 activator -16, NOD2-RIPK2 inh 49*, GC-B act -19, NOD2-RIPK2 conf 48* and BLA counter 68*.
For CC(NC(=O)CN(c1cccc(C(F)(F)F)c1)S(=O)(=O)c1ccc(Cl)c([N+](=O)[O-])c1)c1ccccc1 (configuration not stated) the results were NPR1 activator -28, NOD2-RIPK2 inh 39*, TLR4-MyD88 BLA -4, GC-B act 0, Neddylation inh 6, TLR9-MyD88 inh 8, NOD2-RIPK2 conf 35* and BLA counter -1.
For Cc1cc(C)c(S(=O)(=O)N(C)c2ccccc2)c(C)c1 the results were NPR1 activator -6, NOD2-RIPK2 inh 34*, TLR4-MyD88 BLA 15, GC-B act -3, Neddylation inh -2, TLR9-MyD88 inh -6, NOD2-RIPK2 conf -4 and BLA counter -2.
`O=S(=O)(Nc1ccc(C(O)(C(F)(F)F)C(F)(F)F)cc1)c1ccc(Cl)c2nonc12` gave NOD2-RIPK2 inh 29*, Neddylation inh 4, NOD2-RIPK2 conf 32* and BLA counter 4.
